The results in this text go back to PubChem BioAssay AID1851 (National Center for Advancing Translational Sciences (NCATS), 2009).

Values joined by “and” are separate entries in the source; they are usually repeats but may differ in a detail not shown here. Equal values may be shown once. About 5,700 (36%) of roughly 16,000 compounds were called active. Another 24% or so got no clear call; they are omitted. This is one part of the list. Unmarked numbers belong to inactive results. Calls follow the shape of the dose curve; as a rule, active = well fitted curve in the direction sought with a large enough effect; inconclusive = small, poorly fitted or top-dose-only effect, or effect the other way; inactive = no such curve, though single readings can be large or run the other way.
% is scaled to controls: 0 for no effect and ±100 for the full control effect.

The target in this experiment is Cytochrome P450 1A2 (Homo sapiens) (UniProt P05177). Put plainly: Cytochrome panel assay with activity outcomes. The note with it: recombinant CYP, pro-luciferin dealkylation, luminescence, p450-cyp1a2; series mostly up to 57.1 µM.
Chain of Cytochrome P450 1A2 (Homo sapiens) (P05177 whole entry, looked up): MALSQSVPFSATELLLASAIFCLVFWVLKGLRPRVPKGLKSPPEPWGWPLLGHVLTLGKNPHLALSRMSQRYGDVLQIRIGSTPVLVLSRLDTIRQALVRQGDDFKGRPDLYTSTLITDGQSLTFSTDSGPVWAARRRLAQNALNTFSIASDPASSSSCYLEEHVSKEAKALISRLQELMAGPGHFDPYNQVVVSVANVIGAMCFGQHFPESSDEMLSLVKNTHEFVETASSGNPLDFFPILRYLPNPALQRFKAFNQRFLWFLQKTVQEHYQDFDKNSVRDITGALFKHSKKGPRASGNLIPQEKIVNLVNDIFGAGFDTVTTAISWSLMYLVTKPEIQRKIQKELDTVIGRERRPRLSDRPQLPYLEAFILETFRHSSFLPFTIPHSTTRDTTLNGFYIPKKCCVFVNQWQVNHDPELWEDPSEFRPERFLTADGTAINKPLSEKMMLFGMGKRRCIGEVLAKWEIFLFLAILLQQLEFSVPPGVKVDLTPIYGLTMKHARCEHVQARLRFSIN
Consider `N#CCCn1c(=O)c(-c2ccc(F)cc2)nc2cnc(OCc3ccccc3)nc21`, for which the concentration at half-maximal activity (AC50) is 1.58 µM (active). For `O=c1ccnc(SCc2ccc(Cl)cc2)[nH]1`, the activity, negative = inhibition was -17.6% [at 11.4 µM]. In the case of `O=C(O)c1cc(=O)[nH]c(SCc2ccccc2)n1`, the activity, negative = inhibition is -12% [at 11.4 µM]. Regarding `CO[C@@H]1COC(=O)C/C=C\[C@H](C)[C@@H](NS(=O)(=O)c2ccc(C)cc2)COC(=O)C/C=C\[C@@H]1C`, the activity, negative = inhibition is -5.33% [at 11.4 µM] and -2.04% [at 11.4 µM]. For the compound `CCCCN(C)S(=O)(=O)c1ccc(C(=O)Nc2nnc(CSC)o2)cc1`, the AC50 entry is “inactive”. Consider `Cc1noc(C)c1C(=O)N1CCC[C@@]2(CCN(C(=O)NC(C)C)C2)C1`, for which the AC50 result was “inactive”. Regarding `O=C(Nc1ccc2ncccc2c1)Nc1ccc2ncccc2c1`, the activity, negative = inhibition is -28.5% [at 2.29 µM]. Turning to `C=CCOc1cccc(CNn2cn[nH]c2=S)c1`, the half-maximal activity concentration (AC50) is 3.16 µM (active). Still for that read-out and setting: the figure for `O=C(N/N=C/c1ccc([N+](=O)[O-])s1)c1ccccc1Br` is 15.8 µM (active).

For `CC1CCCC(C)N1CC(O)COCC1COc2ccccc2O1` (centres undefined), the AC50 entry was “inactive”.

As to `C#CC[N+](CC)(CC)CC#Cc1cccc(Cl)c1`, the AC50 entry is “inactive”. Regarding `CC(C)Cn1c(-c2ccc(Cl)cc2)cnc1SCC(=O)N1CCOCC1`, the AC50 was 12.6 µM (active).

`CC(C)Sc1cc(N2CCCC2)nc(-c2ccc(F)cc2)n1`: the concentration at half-maximal activity (AC50) was 0.631 µM (active). In the case of `COc1ccc(C[C@H](N)C(=O)N[C@@H]2[C@H](O)[C@H](n3cnc4c(N(C)C)ncnc43)O[C@@H]2CO)cc1`, the AC50 result is “inactive”.

Take `CO/N=C(\C)CCN1CCCc2nc(C)c(C)cc21`: the activity, negative = inhibition was 2.07% [at 11.4 µM]. As to `COc1ccc(CNc2ccnc(-c3c(C)noc3C)n2)c(OC)c1`, the AC50 is 1.26 µM (active).

For the compound `CN(Cc1ccco1)c1ncnc2ccc(-c3cccnc3)cc12`, the AC50 is 0.316 µM (active).

For `Cc1cccc(C)c1NC(=O)COc1cccc(/C=N/NC(=O)C(=O)NCc2ccccc2)c1`, the AC50 entry is “inactive”. Consider `CN(C)CCO[C@](C)(c1ccccc1)c1ccccn1`, for which the AC50 entry is “inactive”. Consider `C[C@]12CC3CC(N)(C1)C[C@@](C)(C3)C2`, for which the AC50 entry was “inactive”. On the same count and under the same terms, the entry for `CC(C)CN1CCC2(CC1)CCN(C(=O)c1cc(C(F)(F)F)cc(C(F)(F)F)c1)CC2` is “inactive”; for `O=C(CSCc1cccc(Br)c1)N/N=C/c1ccc2c(c1)OCO2` it is 2.51 µM (active); for `CC1CC(C)CN(CCCNC(=O)C2CCCN(c3nnc(N4CCCC4=O)s3)C2)C1` (centres undefined) it is “inactive”. Take `CCOC(=O)c1c2ccc(OCC(=O)N/N=C/c3ccc(Cl)cc3)cc2n2ccccc12`: the AC50 is 3.16 µM (active).

As for `CN(C)c1nc(NCc2ccccc2)nc(N/N=C/c2ccc(Cl)cc2Cl)n1`, the AC50 entry was “inactive”.

Regarding `C[C@@H](CNC(N)=O)NC(N)=O`, the activity, negative = inhibition is -12.2% [at 11.4 µM]. Consider `CC(=O)c1cc(C#N)c(Oc2cccc(C(F)(F)F)c2)nc1C`, for which the AC50 is 1.12 µM (active). Regarding `N[C@@H](Cc1cnc[nH]1)C(=O)O`, the AC50 entry was “inactive”. Take `C=CCN1C(=CCO)[C@H]2C[C@H]3[C@@H]1CC[C@@]31c3ccccc3N3C=C4[C@@H]5N(/C=C/2[C@H]31)c1ccccc1[C@]51CC[C@H]2[C@H]1C[C@@H]4/C(=C/CO)N2CC=C`: the AC50 result was “inactive”. Take `Cc1ccc(S(=O)(=O)c2cc(N3CCOCC3)nc(-c3ccccc3)n2)cc1`: the AC50 was 4.47 µM (active). For `Cc1cc(NC(=S)NC(=O)CC(C)C)ccc1Br`, the AC50 was 5.62 µM (active). Turning to `CC1=CC=CN2CC(O)CN=C12` (centres undefined), the AC50 result was “inactive”. For `O=[N+]([O-])c1cccc(-c2nc(-c3ccncc3)no2)c1`, the AC50 is 0.631 µM (active). As for `O=C(Nc1cccc2[nH]ncc12)c1ccc(F)cc1`, the AC50 was 7.08 µM (active). For the compound `CC(C)NC(=O)N1CC[C@@]2(CCCN(C(=O)c3cc(C(F)(F)F)cc(C(F)(F)F)c3)C2)C1`, the AC50 entry was “inactive”. `CN(Cc1ccco1)c1nc(-c2ccc3c(c2)OCO3)nc2ccccc12`: the AC50 was 0.501 µM (active).

In the case of `CC(=O)COC(=O)CCc1nc2ccccc2[nH]c1=O`, the concentration at half-maximal activity (AC50) is 6.31 µM (active). On the same count and under the same terms, the entry for `O=C(/C=C/c1ccco1)NC(=S)Nc1ccc(N2CCOCC2)c(Cl)c1` is “inactive”; for `CCN1C(=O)/C(=C2\SC(=S)N(CCCOC)C2=O)c2ccccc21` it is 1.58 µM (active). Turning to `CC(=O)N1CCC2(CCCN(c3ncccn3)C2)CC1`, the AC50 entry is “inactive”.

For `COc1ccc(CNc2cc(-c3ccoc3)ncn2)c(OC)c1`, the AC50 is 15.8 µM (active).

For `CCc1c(C)nc(N)n2c(SCC(=O)Nc3ccccc3)nnc12`, the AC50 entry was “inactive”. As to `Fc1ccc(CSc2nnc(-c3cc4c(s3)-c3ccccc3CC4)o2)cc1`, the AC50 was 2.24 µM (active). `C=CCSc1nc(NC)c2sccc2n1`: the AC50 is 1 µM (active). For `N#Cc1c(-c2ccc3c(c2)OCO3)ccn2nc(-c3cccc(C(F)(F)F)c3)nc12`, the AC50 was 0.0562 µM (active).

For `Cc1cc(C)n(-c2nc(SCCN(C)C)c3c4c(sc3n2)CCCC4)n1`, the AC50 was 14.1 µM (active). Same read-out and setting: the same measure for `O=C(OCC(=O)c1ccc([N+](=O)[O-])cc1)/C(=C\c1ccc(Cl)cc1)NC(=O)c1ccccc1`: 12.6 µM (active). Turning to `O=C(O)CSc1nnc2c3ccccc3c3ccccc3c2n1`, the AC50 is 0.0794 µM (active).

Regarding `Fc1ccc(-c2cnc(-c3cccs3)o2)cc1`, the concentration at half-maximal activity (AC50) is 2.82 µM (active). As to `CSc1nc2ccccc2cc1/C=C(\C#N)c1cccc(C)c1`, the AC50 is 3.55 µM (active). With `COc1c(/C=N/Nc2ccc([N+](=O)[O-])cc2[N+](=O)[O-])c(C)nn1-c1ccccc1`, the AC50 entry is “inactive”. Regarding `O=C(Nc1ccc(Cl)cc1)N1CCc2[nH]c3ccccc3c2C1`, the concentration at half-maximal activity (AC50) is 3.55 µM (active).

Regarding `CCN(CC)S(=O)(=O)c1cc(C(=O)Nc2ccccc2C(=O)O)ccc1OC`, the AC50 was 15.8 µM (active). With `Cc1ccc(NC(=O)Nc2ncccc2C)cc1`, the concentration at half-maximal activity (AC50) was 3.55 µM (active). For the compound `CN(C)C(=O)/N=N\C(=O)N(C)C`, the AC50 result is “inactive”.

For the compound `Cc1ccc(CC(=O)N2CCN(c3cccc(C(F)(F)F)c3)CC2)cc1`, the AC50 is 31.6 µM (active). In the case of `CC(=O)Nc1ccc(Cc2ccc3[nH]c(=O)cc(C)c3c2)cc1`, the activity, negative = inhibition is -17% [at 11.4 µM]. `S=C(NCCSCc1c(Cl)cccc1Cl)Nc1ccccc1`: the half-maximal activity concentration (AC50) is 1.41 µM (active). On to `O=C(O)[C@H](Cc1ccc(O)c([N+](=O)[O-])c1)N1C(=O)c2ccccc2C1=O`, for which the activity, negative = inhibition is -17.9% [at 2.29 µM].

With `COc1ccc(-c2ccc3c(n2)CCCN3C[C@H](O)CN2CCCc3nc(C)c(C)cc32)cc1`, the activity, negative = inhibition was -2.83% [at 11.4 µM]. Regarding `CCOc1ccc(CC(=O)Nc2sc(Cc3ccccc3)c(C)c2C(N)=O)cc1OCC`, the AC50 entry is “inactive”. Regarding `O=C(CNC(=O)c1ccccn1)N/N=C/c1ccccc1`, the half-maximal activity concentration (AC50) is 4.47 µM (active). On to `COC(=O)[C@@H]1CC[C@H](C)[C@@H](c2ccc(C)cc2)N1C(=O)c1ccc(/C=N\O[C@@H](C)CN2CCCCc3nc(C)c(C)cc32)cc1`, for which the activity, negative = inhibition is -5.58% [at 11.4 µM]. For `NC(=O)N[C@H]1NC(=O)NC1=O`, the AC50 entry is “inactive”.

In the case of `Cc1ccc(C)n1C(Cc1ccccc1)C(=O)O` (centres undefined), the activity, negative = inhibition is 6.11% [at 11.4 µM]. `O=c1[nH]ncn2cccc12`: the AC50 result was “inactive”. On to `O=C(NCCOC(=O)c1ccc(C(=O)OCCNC(=O)c2cccnc2)s1)c1cccnc1`, for which the AC50 entry was “inactive”. Consider `O=C1NCC2(CCN(CCc3ccccc3)CC2)O1`, for which the AC50 result is “inactive”. Consider `CCC/C=C(\CCC)C(NC(=O)OCC(C)C)c1ccc(C(=O)OC)cc1` (centres undefined), for which the AC50 is 15.8 µM (active). Same read-out and setting: the figure for `COc1cccc(-c2cc(NCCc3c[nH]c4ccc(OC)cc34)ncn2)c1` is 0.794 µM (active).

For `O=C(O)CCC(=O)N1CCN(c2ccccn2)CC1`, the AC50 result is “inactive”. Consider `COC(=O)C1CC1C(NC(=O)[C@H]1CCCCN1)c1ccccc1` (some centres undefined), for which the AC50 result was “inactive”. As for `COc1cccc(-n2ccnc2SCC(=O)Nc2nccs2)c1`, the half-maximal activity concentration (AC50) was 1.26 µM (active). Turning to `Cc1ccc(S(N)(=O)=O)cc1NC(=O)/C=C/c1cccs1`, the half-maximal activity concentration (AC50) was 12.6 µM (active). Take `COc1ccccc1/C=N/NC(=O)CC(=O)Nc1ccc(Cl)c(Cl)c1`: the AC50 was 1.78 µM (active). On the same count and under the same terms, the same measure for `CCCS(=O)(=O)N1CCCC(C(=O)NCCN2CCOCC2)C1` (centres undefined): “inactive”. On the same count and under the same terms, the same measure for `Cc1cccc(OC(=O)CN2C(=O)C3C4CCC(C4)C3C2=O)c1C` (centres undefined): 12.6 µM (active); for `S=C(CSc1ccccc1)Nc1cccc2ccccc12`: 1.26 µM (active); for `COCCNc1ncncc1-c1c(C)noc1C`: “inactive”.

With `O=C(O)CCC(=O)N1CCC[C@H]1C(=O)O`, the AC50 entry was “inactive”. With `O=P(Cc1cc[n+]([O-])cc1)(c1ccccc1)c1ccccc1`, the AC50 entry was “inactive”. In the case of `NNC(=O)CNc1cccc(Br)c1`, the AC50 is 0.501 µM (active). For the compound `CC(C)(C)NC(=O)C(=O)NNC(=O)c1ccccc1`, the AC50 entry is “inactive”. Still for that read-out and setting: the same measure for `O=S(=O)(c1ccccc1)N1CCC2(CC1)CN(Cc1ccccc1)C2`: “inactive”. `O=C(c1ccco1)N1CCC2(CC1)CN(Cc1cc(C(F)(F)F)cc(C(F)(F)F)c1)C2`: the AC50 entry is “inactive”. Turning to `CC(C)(C)COS(=O)OCC(C)(C)C`, the activity, negative = inhibition was -15.5% [at 11.4 µM]. For `CN1CC[C@@]2(CCCN(C(=O)c3cccc(F)c3)C2)C1`, the AC50 result is “inactive”. For `CN(Cc1ccco1)c1nc(-c2ccccc2C(F)(F)F)nc2ccccc12`, the AC50 was 2 µM (active).

In the case of `Cc1ncc(N=Nc2ccccc2Cl)c(-c2ccccc2)n1`, the AC50 was 0.631 µM (active).

As to `Cc1cc2cccc(C)c2nc1SCC(=O)N(C)c1nc(-c2ccccc2)cs1`, the AC50 result was “inactive”. Same read-out and setting: the same measure for `COCCn1c(=O)c(-c2ccc(F)c(F)c2)nc2cncnc21`: 0.251 µM (active); for `CC(C)C(NS(=O)(=O)c1cccc2nsnc12)C(=O)N1CCc2ccccc2C1` (centres undefined): “inactive”; for `CN1CCN(Cc2nc3cccc4c3c([n+]2[O-])-c2ccccc2-4)CC1`: 1.26 µM (active). For `Cc1ccc([C@@H](O)c2cnc(C)n2Cc2ccccc2)cc1`, the activity, negative = inhibition is -10.8% [at 11.4 µM].

Usually AC50 stands for the midpoint of the concentration-response curve, whichever way the signal moves.
